Experiment [1] can be described thus: yeast TOR pathway RPL19A-GFP modulators, primary screen, cell-based, S. cerevisiae, multiplex flow cytometry (AID 1862; in the data active means percent of DMSO control GFP below about 86%;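 further: lower values mimic rapamycin by blocking the RPL19A rise seen in DMSO cells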). The following applies: S. cerevisiae RPL19A-GFP strain, flow cytometry fluorescence, 3 h; at 10 µM; stronger effect = lower value.
Experiment [2] in a line: modulators of MEP2-GFP levels in yeast, primary screen, S. cerevisiae, multiplex flow cytometry (AID 1867;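 active means GFP response, as percent of the DMSO control, above the screen-wide mean plus 3 SD, about 139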;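 further: median GFP channel fluorescence of barcode-gated MEP2-GFP cells measured by flow cytometry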). The note with it: S. cerevisiae MEP2-GFP strain, 3 h, at 10 µM, stronger effect = higher value, 100% means same as DMSO wells. Background: In flow cytometry, cells or beads pass a laser one at a time.
The nature of experiment [3]: modulators of CIT2-GFP expression in yeast, primary screen, S. cerevisiae, GFP fusion, multiplex flow cytometry (AID 1870;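 active means percent response above a set limit, the screen-wide mean plus 3 SD, cut at about 130% in these data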;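 further: barcoded CIT2-GFP strain pooled with four other GFP strains with rapamycin as positive control; median GFP fluorescence per well over plate mean of DMSO wells so 100% = DMSO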). The note with it: 3 h, at 10 µM, stronger effect = higher value.
Experiment [4] in a line: modulators of LAP4-GFP expression in yeast, primary screen, S. cerevisiae, multiplex flow cytometry (AID 1873;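 active means GFP signal, as percent of the solvent control, above the screen mean plus 3 SD, about 149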). The note with it: 3 h, at 10 µM, stronger effect = higher value.
Experiment [5] is described as follows: modulators of AGP1-GFP expression in yeast TOR pathway, primary screen, cell-based, multiplex flow cytometry, S. cerevisiae (AID 1887;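 active means GFP signal above the screen-wide mean plus 3 SD, that is over about 124.5% of the solvent control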;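 further: AGP1-GFP fusion strain of S. cerevisiae within a five-strain barcoded multiplex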). The following applies: 3 h, at 10 µM, stronger effect = higher value.
Experiment [6] can be described thus: inhibitors of CD8+ T cell-vesicle binding, pilot screen, LFA-1/ICAM-1 modulator project, MLPCN validation set, flow cytometry (AID 2523;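 active means response below a set limit, under 55% cells CD8-positive and vesicle-bound, and CD8 cells' 90th-percentile brightness under 279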;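 on vesicle binding response: mean PE anti-B7-1 fluorescence of CD8+ cells relative to row control; 100% = QL9-loaded vesicles with DMSO vehicle in the same plate row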). The note with it: 2C mouse CD8+ T cells, at 7 µM, stronger effect = lower value; double positive events: measured here: CD8+/vesicle+ event percentage.
For experiment [7], the target named is Integrin beta-1 (Homo sapiens) + Integrin alpha-4 (Homo sapiens) (UniProt P13612+P05556). The experiment is described as follows: inhibition of HUTS-21 binding to VLA-4, pilot screen, VLA-4 allosteric modulator project, U937 cells, HUTS-21 mAb, flow cytometry, validation set (AID 2674;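 active means inhibition above 50%, about 3 SD of the validation set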;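 further: antibody binding induced by the VLA-4 ligand LDV present at three times its Kd; 0% = LDV ligand with antibody and no compound and 100% = antibody without LDV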). The note with it: HUTS-21 LIBS mAb binding, at 6.7 µM, stronger effect = higher value, binding induced by LDV ligand.
Sequence of Integrin beta-1 (Homo sapiens) + Integrin alpha-4 (Homo sapiens) (P05556 whole entry, looked up): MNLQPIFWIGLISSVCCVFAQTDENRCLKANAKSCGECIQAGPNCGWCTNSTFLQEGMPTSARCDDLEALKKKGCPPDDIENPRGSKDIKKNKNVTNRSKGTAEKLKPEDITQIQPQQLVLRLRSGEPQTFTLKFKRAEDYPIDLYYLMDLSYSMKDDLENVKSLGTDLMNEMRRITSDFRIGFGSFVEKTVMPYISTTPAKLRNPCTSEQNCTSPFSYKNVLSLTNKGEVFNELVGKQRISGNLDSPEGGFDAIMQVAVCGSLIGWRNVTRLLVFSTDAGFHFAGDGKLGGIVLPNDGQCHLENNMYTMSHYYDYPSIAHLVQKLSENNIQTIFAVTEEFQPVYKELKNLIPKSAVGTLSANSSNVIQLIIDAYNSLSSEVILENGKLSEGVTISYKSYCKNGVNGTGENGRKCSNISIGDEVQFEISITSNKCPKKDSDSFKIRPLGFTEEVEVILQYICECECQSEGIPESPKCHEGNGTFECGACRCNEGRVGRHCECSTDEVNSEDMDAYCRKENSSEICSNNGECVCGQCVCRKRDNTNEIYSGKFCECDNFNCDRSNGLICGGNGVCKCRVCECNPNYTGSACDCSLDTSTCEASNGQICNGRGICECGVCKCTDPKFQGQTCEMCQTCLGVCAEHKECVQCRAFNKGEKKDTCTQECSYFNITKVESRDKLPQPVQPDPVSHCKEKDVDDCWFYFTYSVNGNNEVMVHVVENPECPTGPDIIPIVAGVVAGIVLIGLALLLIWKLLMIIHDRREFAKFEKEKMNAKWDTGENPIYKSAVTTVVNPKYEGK
Sequence of Integrin beta-1 (Homo sapiens) + Integrin alpha-4 (Homo sapiens) (P13612 whole entry, looked up): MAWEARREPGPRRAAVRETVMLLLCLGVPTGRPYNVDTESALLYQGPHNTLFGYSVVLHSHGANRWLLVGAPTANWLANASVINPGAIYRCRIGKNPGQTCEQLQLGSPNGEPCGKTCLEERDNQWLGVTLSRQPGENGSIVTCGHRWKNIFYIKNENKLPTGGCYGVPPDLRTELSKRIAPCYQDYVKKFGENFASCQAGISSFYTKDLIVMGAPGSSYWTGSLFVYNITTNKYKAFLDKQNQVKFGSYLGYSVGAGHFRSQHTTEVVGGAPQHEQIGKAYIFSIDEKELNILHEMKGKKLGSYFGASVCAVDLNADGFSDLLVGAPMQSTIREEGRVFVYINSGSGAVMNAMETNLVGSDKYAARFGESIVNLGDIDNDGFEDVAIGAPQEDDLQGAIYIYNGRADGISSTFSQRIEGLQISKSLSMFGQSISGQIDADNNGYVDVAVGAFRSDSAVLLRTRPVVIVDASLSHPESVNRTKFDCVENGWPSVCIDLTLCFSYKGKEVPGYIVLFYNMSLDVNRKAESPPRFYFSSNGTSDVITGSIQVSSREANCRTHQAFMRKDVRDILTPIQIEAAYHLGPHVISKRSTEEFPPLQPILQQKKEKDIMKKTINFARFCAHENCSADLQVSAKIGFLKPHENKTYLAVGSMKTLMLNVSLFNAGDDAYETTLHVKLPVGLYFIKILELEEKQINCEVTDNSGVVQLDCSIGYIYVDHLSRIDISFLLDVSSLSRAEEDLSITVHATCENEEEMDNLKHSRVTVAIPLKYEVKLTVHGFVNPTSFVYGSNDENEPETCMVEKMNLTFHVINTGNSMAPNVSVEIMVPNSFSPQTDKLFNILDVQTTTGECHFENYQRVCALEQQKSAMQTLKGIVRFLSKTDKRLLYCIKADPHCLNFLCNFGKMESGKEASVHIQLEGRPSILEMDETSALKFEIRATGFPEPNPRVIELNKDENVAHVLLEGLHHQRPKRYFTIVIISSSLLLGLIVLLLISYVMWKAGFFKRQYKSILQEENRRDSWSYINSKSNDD

Experiment [8] in a line: superoxide lowering in aged yeast cells, pilot screen, validation compound set (AID 2706;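 active means superoxide response below 65% of plate, a cut near 3 SD across the whole screen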;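 further: yeast exposed to compound for one week at 30 degrees C before staining; 100% = mean of all compound wells on the same plate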). The note with it: S. cerevisiae aging, superoxide DHE fluorescence; at 10 µM, stronger effect = lower value.
The target of experiment [9] is Beta-adrenergic receptor kinase 1 (Homo sapiens) (UniProt P25098). The experiment can be described thus: GRK2 binders displacing RNA aptamer, biochemical, validation, human GRK2, bead flow cytometry (AID 488806;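 active means aptamer binding inhibition above 30%, about 3 SD of noise from non-fluorescent compounds; inactive means inhibition at or below 30%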). The note with it: bead-bound GRK2, FAM-aptamer displacement, at 10 µM, stronger effect = higher value.
Sequence of Beta-adrenergic receptor kinase 1 (Homo sapiens) (P25098 whole entry, looked up): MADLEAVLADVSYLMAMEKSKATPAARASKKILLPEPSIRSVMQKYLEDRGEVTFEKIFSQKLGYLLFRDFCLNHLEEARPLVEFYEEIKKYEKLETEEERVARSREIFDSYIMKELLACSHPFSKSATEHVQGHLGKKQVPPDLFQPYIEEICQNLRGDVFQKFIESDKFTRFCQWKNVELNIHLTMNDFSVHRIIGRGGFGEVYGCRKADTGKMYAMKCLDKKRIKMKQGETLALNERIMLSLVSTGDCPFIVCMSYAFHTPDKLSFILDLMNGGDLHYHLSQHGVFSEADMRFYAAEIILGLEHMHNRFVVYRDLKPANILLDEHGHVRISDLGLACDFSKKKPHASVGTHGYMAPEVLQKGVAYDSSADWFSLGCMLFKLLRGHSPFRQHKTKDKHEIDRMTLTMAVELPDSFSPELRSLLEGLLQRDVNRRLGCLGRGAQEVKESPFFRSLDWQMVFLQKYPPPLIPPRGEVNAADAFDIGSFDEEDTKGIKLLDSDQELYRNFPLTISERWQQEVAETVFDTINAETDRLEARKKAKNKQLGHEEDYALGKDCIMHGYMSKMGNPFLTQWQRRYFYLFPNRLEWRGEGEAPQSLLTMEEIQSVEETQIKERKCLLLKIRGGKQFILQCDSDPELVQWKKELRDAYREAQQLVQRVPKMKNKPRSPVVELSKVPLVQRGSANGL
Experiment [10] has as its target AP-2 complex subunit beta (Homo sapiens) (UniProt P63010). The experiment is described as follows: inhibitors of arrestin peptide binding to AP2, pilot screen, biochemical, validation set, GST-AP2 beads, flow cytometry (AID 504541;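 active means inhibition above 54%, about 3 SD of non-fluorescent compounds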;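 further: AP2 carries R879A mutation and is captured from E. coli lysate; bead-bound FITC arrestin peptide fluorescence measuring arrestin peptide binding to AP2; 0% = DMSO wells and 100% = excess unlabeled arrestin peptide control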). The note with it: FITC arrestin peptide, at 10 µM, stronger effect = higher value, AP2 beta2 appendage fragment, R879A mutant.
A short description of experiment [11]: yeast V-ATPase proton transport modulators, S. cerevisiae, pHLuorin, HTS validation (AID 504600; in the data active means response above about 15%;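 further: plate controls were DMSO for no effect and reference compound for full effect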). The following applies: S. cerevisiae pHLuorin cytosolic pH, at 10 µM, stronger effect = higher value.
The test system of experiment [12] is anti-desmoglein-3 scFv antibody binding to human DSG3. The experiment is described as follows: inhibitors of anti-DSG3 scFv binding to DSG3, pilot screen, biochemical, validation compound set, bead-based, flow cytometry (AID 588368).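 Further: signal is the median channel fluorescence of bead-bound GFP antibody.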 The following applies: Protein G beads, DSG3-Fc, scFv-GFP binding, at 10 µM, stronger effect = lower value.
Experiment [13] is described as follows: inhibitors of fungal efflux pumps CDR1, CDR2, MDR1, pilot screen, validation compound set, multiplex, phenotypic (AID 588506;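 active means efflux inhibition above 0.42, the validation set average plus 4 SD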;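 further: Nile Red retained in cells so higher fluorescence means more efflux inhibition; 0 = negative control wells and 1 = enniatin B 25 µM full block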). The note with it: S. cerevisiae pump-expressing triplex, Nile Red efflux flow cytometry; at 10 µM; stronger effect = higher value; the pumps come from Candida albicans.
For experiment [14], the target named is ATP-binding cassette sub-family B member 6 (Homo sapiens) (UniProt Q9NP58). The experiment is described as follows: ABCB6 transporter inhibitors, pilot screen, K562-ABCB6 cells, flow cytometry, validation set (AID 588550;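 active means inhibition above the screen-wide mean plus 3 SD, about 51%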;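 further: 0% = DMSO wells and 100% = benzethonium chloride 70 µM positive control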). The note with it: K562-ABCB6 porphyrin accumulation, 1 h, at 10 µM, stronger effect = higher value.
Sequence of ATP-binding cassette sub-family B member 6 (Homo sapiens) (Q9NP58 whole entry, looked up): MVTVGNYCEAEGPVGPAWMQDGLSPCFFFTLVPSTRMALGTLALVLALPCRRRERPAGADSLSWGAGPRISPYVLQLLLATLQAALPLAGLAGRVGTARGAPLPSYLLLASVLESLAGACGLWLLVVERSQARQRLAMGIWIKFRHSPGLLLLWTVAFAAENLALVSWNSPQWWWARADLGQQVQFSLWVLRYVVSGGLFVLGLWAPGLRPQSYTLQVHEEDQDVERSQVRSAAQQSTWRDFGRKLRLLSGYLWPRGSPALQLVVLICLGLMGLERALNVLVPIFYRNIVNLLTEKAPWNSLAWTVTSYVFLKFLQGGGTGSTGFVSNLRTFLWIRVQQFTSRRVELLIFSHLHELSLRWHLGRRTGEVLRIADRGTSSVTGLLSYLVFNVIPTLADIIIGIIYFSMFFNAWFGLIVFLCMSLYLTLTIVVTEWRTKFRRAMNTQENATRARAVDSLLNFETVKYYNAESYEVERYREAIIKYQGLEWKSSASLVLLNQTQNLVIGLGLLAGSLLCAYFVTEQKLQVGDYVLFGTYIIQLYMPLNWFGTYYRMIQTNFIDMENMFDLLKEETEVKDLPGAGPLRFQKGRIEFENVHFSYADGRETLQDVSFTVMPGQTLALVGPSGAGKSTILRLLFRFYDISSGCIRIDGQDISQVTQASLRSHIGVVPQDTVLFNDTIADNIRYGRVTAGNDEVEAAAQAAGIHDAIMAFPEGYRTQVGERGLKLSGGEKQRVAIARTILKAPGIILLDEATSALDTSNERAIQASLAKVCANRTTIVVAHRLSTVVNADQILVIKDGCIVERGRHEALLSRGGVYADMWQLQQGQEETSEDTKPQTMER
Experiment [15] is described as follows: promoters of myeloid differentiation in arrested cells, primary screen, cell-based, GFP/MAC1 double positive, flow cytometry, validation set (AID 588685;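 active means differentiation response of at least 50%, scaled between solvent and reference control, from cells with both markers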;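 further: compound exposure lasts four days before antibody staining and flow analysis; 0% = DMSO wells and 100% = 5 µM fulvestrant positive control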). The following applies: ER-HoxA9 marrow cells, stronger effect = higher value, normalized: vehicle 0, fulvestrant 100.

From PubChem BioAssay come the findings set out here.

Records with an inconclusive call do not appear. Activity calls are given as the source filed them.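 How the source made its calls, unless noted: active means binding below the plate cutoff, the plate median minus 3 SD, with a reading above zero; inconclusive means below the plate cutoff but reading exactly zero; inactive means the rest.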

Sequence of AP-2 complex subunit beta (Homo sapiens) (P63010 whole entry, looked up, the tested form may be a part, one chain of several): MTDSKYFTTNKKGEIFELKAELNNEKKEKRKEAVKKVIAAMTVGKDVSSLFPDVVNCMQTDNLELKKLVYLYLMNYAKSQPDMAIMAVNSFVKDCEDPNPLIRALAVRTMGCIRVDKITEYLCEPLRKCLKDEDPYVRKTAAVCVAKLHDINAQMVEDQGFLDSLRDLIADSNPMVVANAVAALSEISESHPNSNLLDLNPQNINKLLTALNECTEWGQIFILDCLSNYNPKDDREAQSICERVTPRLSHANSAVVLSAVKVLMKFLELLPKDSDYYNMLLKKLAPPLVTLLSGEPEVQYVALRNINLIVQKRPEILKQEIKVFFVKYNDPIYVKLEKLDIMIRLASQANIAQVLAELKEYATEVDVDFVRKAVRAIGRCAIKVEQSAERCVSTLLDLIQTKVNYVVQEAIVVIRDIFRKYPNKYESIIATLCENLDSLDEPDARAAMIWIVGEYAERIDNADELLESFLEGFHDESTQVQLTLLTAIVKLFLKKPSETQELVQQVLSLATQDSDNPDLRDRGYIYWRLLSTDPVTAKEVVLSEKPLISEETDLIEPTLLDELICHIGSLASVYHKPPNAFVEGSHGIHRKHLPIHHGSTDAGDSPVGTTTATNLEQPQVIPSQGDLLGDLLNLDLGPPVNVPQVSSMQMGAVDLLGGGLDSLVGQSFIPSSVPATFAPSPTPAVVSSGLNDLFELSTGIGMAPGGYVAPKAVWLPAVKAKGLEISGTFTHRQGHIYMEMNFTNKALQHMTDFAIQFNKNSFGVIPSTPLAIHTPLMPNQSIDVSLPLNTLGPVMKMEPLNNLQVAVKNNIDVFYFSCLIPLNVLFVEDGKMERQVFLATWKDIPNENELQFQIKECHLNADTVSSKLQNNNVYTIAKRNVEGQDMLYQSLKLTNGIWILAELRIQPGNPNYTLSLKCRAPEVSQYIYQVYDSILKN

As to `CCOc1cc(C)cc2oc(=O)cc(-c3ccccc3)c12`, the percent of DMSO control GFP in experiment [1] was 99.5% (inactive). The GFP response vs DMSO in [2] was 105% (inactive); in experiment [4], 123% (inactive). Besides, in [3], the percent response of DMSO control is 92% (inactive). Also, the GFP response, % of DMSO in experiment [5] was 92.8% (inactive). In experiment [6], this compound gave a double positive events of 54.7%. Also, in experiment [6], the vesicle binding response is 138% (inactive). For the same compound, the inhibition (in general, the relative decrease from the control value, in per cent) is -5.84% (inactive) in [7], 14.1% (inactive) in [10] and 5% (inactive) in experiment [14]. The superoxide response (% of plate) in [8] is 88.9% (inactive). Besides, the aptamer binding inhibition in experiment [9] is 4% (inactive). For the same compound, the response in experiment [11] was 8.03% (inactive). Also, the binding (% of control) in [12] was 102% (inactive). Further, in experiment [13], the efflux inhibition (fraction of control) was 0.18 (inactive). Further, the differentiation response in experiment [15] was -16.4% (inactive).
In the case of `O=C(O)CCCCCCCC(=O)O`, the percent of DMSO control GFP in [1] was 100% (inactive). Also, the GFP response vs DMSO was 99.9% (inactive) in experiment [2] and 117% (inactive) in [4]. Also, in experiment [3], the percent response of DMSO control is 90% (inactive). Also, in experiment [5], the GFP response, % of DMSO is 97.5% (inactive). In [6], this compound registered a double positive events of 58.5%. Further, the vesicle binding response in experiment [6] is 171% (inactive). For the same compound, the results for the inhibition in experiment [7], in experiment [10] and in [14] were -6.77% (inactive), 12.5% (inactive) and -18% (inactive), respectively. For the same compound, in experiment [8], the superoxide response (% of plate) was 101% (inactive). Moreover, in experiment [9], the aptamer binding inhibition is 4% (inactive). For the same compound, the response in [11] is 0.2% (inactive). In experiment [12], the binding (% of control) is 99% (inactive). Besides, in experiment [13], the efflux inhibition (fraction of control) is 0.14 (inactive). Moreover, the differentiation response in [15] was 24% (inactive).
Take `COC1(C)CC2C(CC1OC(=O)c1cc([N+](=O)[O-])cc([N+](=O)[O-])c1)C2(C)C` (stereo not given): in experiment [1], the percent of DMSO control GFP is 104% (inactive). In addition, the GFP response vs DMSO in experiment [2] was 99.9% (inactive); in [4], 178% (active). In experiment [3], the percent response of DMSO control was 106% (inactive). Further, in [5], the GFP response, % of DMSO was 74.2% (inactive). Further, in experiment [6], the double positive events worked out at 52.4%. For the same compound, the vesicle binding response in experiment [6] was 222% (inactive). The inhibition in [7] was -3.97% (inactive); in experiment [10] it was -6.29% (inactive); in experiment [14], 9% (inactive). Besides, the superoxide response (% of plate) in [8] is 114% (inactive). Besides, the aptamer binding inhibition in experiment [9] was 5% (inactive). Besides, in [11], the response is 3.54% (inactive). Besides, the binding (% of control) in experiment [12] was 99.3% (inactive). For the same compound, in [13], the efflux inhibition (fraction of control) was -0.35 (inactive). The differentiation response in experiment [15] was -18% (inactive).
For the compound `CCOc1cccc(N2C(=O)CC(N(CCc3ccc(OC)c(OC)c3)C(=O)CC)C2=O)c1` (stereo not given), the percent of DMSO control GFP in [1] is 101% (inactive). Besides, the GFP response vs DMSO in experiment [2] is 105% (inactive); in [4] it was 98.4% (inactive). Besides, the percent response of DMSO control in experiment [3] is 104% (inactive). Moreover, the GFP response, % of DMSO in experiment [5] is 100% (inactive). In addition, the double positive events in experiment [6] was 59.7%. In experiment [6], the vesicle binding response was 184% (inactive). Besides, the inhibition in [7] was 0% (inactive); in [10], 27.3% (inactive); in experiment [14] it was 5% (inactive). In experiment [8], the superoxide response (% of plate) is 94% (inactive). Moreover, in [9], the aptamer binding inhibition is 2% (inactive). In addition, the response in experiment [11] is -1.88% (inactive). The binding (% of control) in [12] is 100% (inactive). In addition, the efflux inhibition (fraction of control) in [13] is -0.2 (inactive). Moreover, the differentiation response in [15] is -18% (inactive).
Take `CCN(CC)CCOC(=O)C1(C2CCCCC2)CCCCC1`: in experiment [1], the percent of DMSO control GFP is 110% (inactive). The GFP response vs DMSO was 101% (inactive) in [2] and 110% (inactive) in [4]. The percent response of DMSO control in experiment [3] was 106% (inactive). The GFP response, % of DMSO in experiment [5] is 108% (inactive). The double positive events in experiment [6] came to 50.5%. Besides, in experiment [6], the vesicle binding response is 162% (inactive). Moreover, the inhibition in experiment [7] is 5.36% (inactive); in experiment [10] it was -6.04% (inactive); in experiment [14] it was -45% (inactive). Also, the superoxide response (% of plate) in [8] is 110% (inactive). The aptamer binding inhibition in experiment [9] was -2% (inactive). In experiment [11], the response is 1.87% (inactive). The binding (% of control) in [12] was 101% (inactive). The efflux inhibition (fraction of control) in experiment [13] was 0.25 (inactive). For the same compound, the differentiation response in experiment [15] was -27.6% (inactive).
